52 compounds from PubChem BioAssay AID1835 (Johns Hopkins Ion Channel Center, 2009) can be followed below.

The whole screen tested about 2,400 compounds, of which about 750 (31%) were called active. The list shows a part of the results. Values without a mark were called inactive.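 Rule for the calls: active = median signal gain over dofetilide-blocked control wells reaching their mean plus 3 SD, so readout 1 at least 0; inactive = the rest.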

Voltage-gated inwardly rectifying potassium channel KCNH2 (Homo sapiens), sequence (Q12809 whole entry, looked up): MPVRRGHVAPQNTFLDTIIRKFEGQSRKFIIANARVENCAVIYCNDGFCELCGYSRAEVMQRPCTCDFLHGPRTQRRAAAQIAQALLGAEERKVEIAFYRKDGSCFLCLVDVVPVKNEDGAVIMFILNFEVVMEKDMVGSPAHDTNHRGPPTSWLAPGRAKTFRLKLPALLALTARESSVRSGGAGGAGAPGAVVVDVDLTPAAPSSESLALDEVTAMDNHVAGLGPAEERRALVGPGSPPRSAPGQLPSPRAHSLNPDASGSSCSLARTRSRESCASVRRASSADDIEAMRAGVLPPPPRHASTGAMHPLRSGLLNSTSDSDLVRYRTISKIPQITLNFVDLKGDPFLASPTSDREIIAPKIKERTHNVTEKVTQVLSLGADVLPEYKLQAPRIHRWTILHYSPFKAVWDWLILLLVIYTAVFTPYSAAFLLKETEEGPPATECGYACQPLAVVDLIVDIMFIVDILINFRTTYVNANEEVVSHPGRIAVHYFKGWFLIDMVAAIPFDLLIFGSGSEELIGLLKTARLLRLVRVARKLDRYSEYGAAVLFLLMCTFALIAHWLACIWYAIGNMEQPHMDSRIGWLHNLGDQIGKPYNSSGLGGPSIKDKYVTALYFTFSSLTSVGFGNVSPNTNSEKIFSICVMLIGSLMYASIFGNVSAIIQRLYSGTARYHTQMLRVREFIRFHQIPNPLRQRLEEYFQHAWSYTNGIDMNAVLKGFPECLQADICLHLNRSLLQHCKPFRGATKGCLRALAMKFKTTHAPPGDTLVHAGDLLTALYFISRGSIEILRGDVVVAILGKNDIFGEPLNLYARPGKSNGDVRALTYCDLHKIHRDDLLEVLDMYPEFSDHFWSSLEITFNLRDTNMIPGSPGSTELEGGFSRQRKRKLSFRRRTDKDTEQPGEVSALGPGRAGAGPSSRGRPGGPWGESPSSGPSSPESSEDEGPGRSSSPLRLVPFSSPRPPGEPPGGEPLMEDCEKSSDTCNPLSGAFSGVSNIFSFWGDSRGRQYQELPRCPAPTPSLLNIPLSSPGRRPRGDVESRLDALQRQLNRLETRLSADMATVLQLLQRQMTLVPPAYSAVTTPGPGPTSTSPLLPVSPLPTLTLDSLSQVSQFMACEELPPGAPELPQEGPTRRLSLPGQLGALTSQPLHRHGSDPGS

The assay addresses Voltage-gated inwardly rectifying potassium channel KCNH2 (Homo sapiens) (UniProt Q12809). The assay can be described thus: modulators restoring hERG flux under dofetilide – cell-based, thallium flux, duplicate retest, dofetilide IC70, confirmation (AID 1835). As to conditions: hERG cell line, FluxOR thallium flux, dofetilide-blocked; at 10 µM; hits give high values. A general note: The hERG channel carries a current that helps repolarise heart muscle cells.
With `CCc1ccc(/C=N/NC(=O)c2nnn(-c3nonc3N)c2C(C)C)cc1`, the activity increase over dofetilide control, less the hit threshold was -22%.
In the case of `CCOC(=O)C1=NN(C(=O)c2cccc(Br)c2)C(O)(C(C)(C)C)C1` (configuration not stated) it was 79% (active).
Then `COC(=O)C1CCCN1C(=O)COc1ccc(Cl)cc1Br` (configuration not stated), with -7%; and `Cc1ccc2nsnc2c1S(=O)(=O)Nc1cccc2nsnc12`, with 8% (active); and `O=C(/C=C/Nc1ccccc1)C(F)(F)F`, with -14%.
Consider `Cc1ccc(N=Cc2cc(Br)cc(Cl)c2O)cc1`, for which the activity increase over dofetilide control, less the hit threshold was -10%.
In the case of `O=[N+]([O-])c1cccc(/C=N/N=C\c2ccccc2)c1` it was -20%; in that of `Cc1nn(-c2ccc(Cl)cc2)c2sc(C(=O)c3c(N)n(C)c(=O)n(C)c3=O)cc12`, 67% (active).
Then `CCCc1cc(C(=O)NNC(=S)Nc2cccc(C)c2)cs1`, with -22%; and `CN(C)NC(=O)C(NC(=O)c1ccc(N)cc1)C12CC3CC(CC(C3)C1)C2` (configuration not stated), with -10%.
As for `Cc1csc2c(N3CCCCC3)ncnc12`, the activity increase over dofetilide control, less the hit threshold is -8%.
For the compound `COc1ccc(/C=C2/S/C(=N/N=C3\CC4CCC3(C)C4(C)C)NC2=O)cc1` (configuration not stated), the activity increase over dofetilide control, less the hit threshold is 20% (active).
In the case of `COc1cccc([C@@H]2Oc3ccc(OC)cc3C(=O)[C@H]2OC(=O)NCc2ccc3c(c2)OCO3)c1` it was 5% (active).
In the case of `CC1CCCCC1NC(=S)NC(=O)c1sc2ccccc2c1Cl` (configuration not stated) it was 5% (active); in that of `CC(C)Sc1nc2ccccc2n2cnnc12`, -2%; in that of `O=C(CN1C(=O)CSCC1=O)Nc1ccc2c(c1)OCO2`, -6%.
In the case of `COc1cccc(C(=O)/C=C/Nc2ccc(S(=O)(=O)Nc3cnc4ccccc4n3)cc2)c1` it was -22%.
With `COC(=O)c1ccc(C2C(C#N)=C(N)Oc3cc(O)ccc32)cc1` (configuration not stated), the activity increase over dofetilide control, less the hit threshold is 69% (active).
In the case of `Cc1csc(NC(=O)c2cn3ccccc3n2)n1` it was -12%; in that of `O=C(NC(=S)N1CCN(c2ccc(C(F)(F)F)cc2[N+](=O)[O-])CC1)c1cccs1`, 12% (active).
On to `CCCn1c(SCC(=O)N2CCN(C(C)=O)CC2)nc2sc3c(c2c1=O)CCC3`, for which the activity increase over dofetilide control, less the hit threshold was 20% (active).
Take `COc1ccc(C(C(=O)NC(C)(C)C)N(C(=O)CCC(=O)Nc2cc(C)on2)c2cccc(F)c2)cc1` (configuration not stated): the activity increase over dofetilide control, less the hit threshold was -6%.
Consider `CCOc1ccc(NC(=O)c2ccc(NC(=O)CSc3nc4ccccc4c(=O)[nH]3)cc2)cc1`, for which the activity increase over dofetilide control, less the hit threshold was -17%.
Then `Cc1ccc2[nH]c(=O)c(C(c3nnnn3C3CCCC3)N3CCCc4ccccc43)cc2c1` (configuration not stated), with -4%.
In the case of `Cc1ccc(O)c(C(=O)CC(=O)c2ccc(Cl)cc2)c1` it was -2%; in that of `Oc1c(Br)cc(Cl)cc1C=Nc1ccccc1Br`, 9% (active); in that of `CN(C)C(=O)c1ccc(NC(=O)c2cncc(Br)c2)cc1`, -12%.
In the case of `CCOc1ccc(N=Nc2ccc(O)c3ncccc23)cc1` it was 0%.
Consider `CCCCOc1ccc(CC(=O)NCC(=O)O)cc1`, for which the activity increase over dofetilide control, less the hit threshold was -17%.
In the case of `Cc1nnc(NC(=O)CN2CCN(Cc3ccc(F)cc3Cl)CC2)s1` it was -17%; in that of `COc1cc2c(cc1OC)C(c1ccc([N+](=O)[O-])cc1)N(C(C)=O)CC2` (configuration not stated), -36%.
Then `c1ccc(Cn2ncc3c(N4CCN(C(c5ccccc5)c5ccccc5)CC4)ncnc32)cc1`, with -7%; and `CN1/C(=C/C=C(C#N)C#N)C=Cc2ccccc21`, with 66% (active).
Then `CC(=O)c1c(C)c2c(n1CCN(C)C)CCCC2`, with 2% (active); and `CCN(Cc1ccc(OC)c(F)c1)C(=O)C1CCCO1` (configuration not stated), with -3%; and `COc1ccc(S(=O)(=O)Nc2cccc(-n3cnnn3)c2)cc1`, with -20%.
Turning to `O=C(COc1ccc(Cl)cc1Cl)NC(=S)N1CCCc2ccccc21`, the activity increase over dofetilide control, less the hit threshold was 21% (active).
Then `CCOc1ccc(-c2cccc(NC(=O)c3ccc(Br)o3)c2)nn1`, with -26%; and `C=CCN(c1ccc(C(=O)NC(C)C)cc1)S(C)(=O)=O`, with -10%; and `O=C(COc1ccccc1Cl)NC(=S)Nc1ccccc1N1CCCC1`, with 15% (active).
For `CC(=O)NC1C(Oc2ccccc2C)OC(CO)C(O)C1O` (configuration not stated), the activity increase over dofetilide control, less the hit threshold is -10%.
In the case of `O=C(N/N=C/c1ccc(Sc2ccccn2)o1)c1cc2ccccc2cc1O` it was 7% (active); in that of `O=C(CCl)NCCN1C(=O)S/C(=C\c2cccnc2)C1=O`, -5%; in that of `CSc1ccc(S(=O)(=O)N2CCC(C(=O)Nc3ccccc3C(F)(F)F)CC2)cc1`, -17%.
In the case of `CCOC(=O)c1sc(NC(=O)c2ccccc2C(=O)O)c(C(=O)OCC)c1C` it was -4%.
For the compound `Oc1oc(-c2cccc3ccccc23)nc1/C=N/c1nccs1`, the activity increase over dofetilide control, less the hit threshold is 4% (active).
In the case of `Cc1cc(OCCN2CCCCCC2)ccc1[N+](=O)[O-]` it was -3%; in that of `Cc1ccc2nc(NC(=S)NC(=O)c3cccs3)sc2c1`, 10% (active); in that of `O=C(Nc1ccc(Cl)cc1)Nn1cnnc1`, -14%.
In the case of `Clc1ccc(Nc2nc3cccnc3s2)cc1` it was -18%.
Then `CCC1CCCCN1C(=S)NC(=O)c1ccc([N+](=O)[O-])cc1` (configuration not stated), with 28% (active).
Turning to `CC(=O)Nc1ccc(S(=O)(=O)N2CCC(NC(=O)c3ccccc3)CC2)cc1`, the activity increase over dofetilide control, less the hit threshold is -17%.
